Test results taken from PubChem BioAssay (NCATS).
Records with an inconclusive call do not appear. Calls of active or inactive are those of the source. Unless noted, calls follow the shape of the full dose curve.

How the values were obtained:
[1] = molecular target: Bile acid receptor (Homo sapiens) (UniProt Q96RI1); test: qHTS assay for small molecule antagonists of farnesoid X receptor signaling (AID 588526); also: % is scaled to controls: 0 for no effect and ±100 for the full control effect
Procedure, shortened: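 Antagonist mode: titrated compounds tested against chenodeoxycholic acid stimulation (normalized to 50 uM CDCA and DMSO) in GeneBLAzer HEK293T cells for 16 h. Beta-lactamase read by CCF4 fluorescence; IC50 from Hill fits.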

[2] = molecular target: Bile acid receptor (Homo sapiens) (UniProt Q96RI1); test: qHTS assay for small molecule agonists of farnesoid X receptor signaling (AID 588527); conditions: HEK293T FXR-UAS-bla, beta-lactamase ratio, 16 h; activation: stronger effect = higher value;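 also: series mostly up to about 77 µM; 0% = vehicle basal and 100% = reference agonist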
Procedure, shortened: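 FXR-UAS-bla HEK293T cells (10% dialyzed FBS) preincubated 5-7 h at 37 C, then compounds at up to 92 uM for 16 h at 37 C. CCF4 beta-lactamase read-out after 2 h RT. Normalized to chenodeoxycholic acid (100 uM) and DMSO; Hill fit gave EC50 and efficacy.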

[3] = molecular target: Peroxisome proliferator-activated receptor gamma (Homo sapiens) (UniProt P37231); test: qHTS assay for small molecule agonists of peroxisome proliferator-activated receptor gamma signaling (AID 588536; active = well fitted curve in the direction sought with a large enough effect in the signal ratio, with a control signal flat, not every such curve was filed as active; the % refers to the signal ratio;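 also: 0% = DMSO basal wells and 100% = rosiglitazone at 2 µM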)
Sequence of Peroxisome proliferator-activated receptor gamma (Homo sapiens) (P37231 whole entry, looked up): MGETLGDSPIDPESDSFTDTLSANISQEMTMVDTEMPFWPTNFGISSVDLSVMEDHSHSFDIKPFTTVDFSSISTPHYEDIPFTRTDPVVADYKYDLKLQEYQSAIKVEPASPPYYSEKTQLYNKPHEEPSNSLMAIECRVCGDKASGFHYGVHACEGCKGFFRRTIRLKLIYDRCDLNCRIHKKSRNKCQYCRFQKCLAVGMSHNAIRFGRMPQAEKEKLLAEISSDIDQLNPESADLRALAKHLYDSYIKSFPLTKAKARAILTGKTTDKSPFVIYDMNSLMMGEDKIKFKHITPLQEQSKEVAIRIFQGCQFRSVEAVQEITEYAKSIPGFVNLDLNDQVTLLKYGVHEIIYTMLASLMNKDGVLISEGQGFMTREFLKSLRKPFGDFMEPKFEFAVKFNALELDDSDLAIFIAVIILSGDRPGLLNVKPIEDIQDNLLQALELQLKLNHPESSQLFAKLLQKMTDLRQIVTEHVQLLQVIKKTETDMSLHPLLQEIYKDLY
Procedure, shortened: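 Cells were plated and held 6–6.5 h at 37 C, then compounds were added as a titration series. After a further 16 h, CCF4 dye was loaded for 2 h at room temperature and emission at 460/530 nm recorded.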

[4] = molecular target: Peroxisome proliferator-activated receptor gamma (Homo sapiens) (UniProt P37231); test: qHTS assay for small molecule antagonists of peroxisome proliferator-activated receptor gamma signaling (AID 588537; active = well fitted inhibition curve with a large enough effect in the signal ratio, with a control signal flat, not every such curve was filed as active; the % refers to the signal ratio;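 also: reporter cells co-stimulated with 50 nM rosiglitazone agonist during compound treatment; % of control where 0% means no effect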)
Procedure, shortened: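 Fluorescence at 460 and 530 nm (405 nm excitation) reported beta-lactamase cleavage of CCF4 after 2 h room-temperature loading. HEK293 reporter cells in 1% charcoal/dextran-treated FBS had received compound and rosiglitazone for 16 h.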

[5] = qHTS assay for small molecule agonists of retinoid X receptor alpha signaling (AID 588544); conditions: HEK293T RXRa-UAS-bla, beta-lactamase reporter, 18 h; 530 nm emission;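 as to activation: 0% = DMSO basal wells and 100% = reference agonist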
[6] = molecular target: Retinoic acid receptor RXR-alpha (Homo sapiens) (UniProt P19793); test: as above
Sequence of Retinoic acid receptor RXR-alpha (Homo sapiens) (P19793 whole entry, looked up): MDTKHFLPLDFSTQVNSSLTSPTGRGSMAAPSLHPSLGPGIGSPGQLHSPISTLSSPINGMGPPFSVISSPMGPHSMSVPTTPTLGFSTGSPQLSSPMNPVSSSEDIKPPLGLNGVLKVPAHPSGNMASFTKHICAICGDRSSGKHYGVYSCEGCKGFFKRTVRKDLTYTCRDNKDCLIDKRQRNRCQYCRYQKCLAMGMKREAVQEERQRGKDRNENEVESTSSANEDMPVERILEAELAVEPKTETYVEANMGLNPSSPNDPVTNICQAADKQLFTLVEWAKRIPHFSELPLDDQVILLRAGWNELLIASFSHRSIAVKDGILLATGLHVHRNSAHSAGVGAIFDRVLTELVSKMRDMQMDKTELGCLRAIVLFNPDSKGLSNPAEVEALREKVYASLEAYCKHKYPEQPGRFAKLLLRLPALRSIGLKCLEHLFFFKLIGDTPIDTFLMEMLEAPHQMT

[7] = molecular target: Thyroid hormone receptor beta (Homo sapiens) (UniProt P10828); test: qHTS assay for small molecule agonists of thyroid hormone receptor beta signaling (AID 588545);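 also: 0% = DMSO only and 100% = 10 nM T3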
Sequence of Thyroid hormone receptor beta (Homo sapiens) (P10828 whole entry, looked up): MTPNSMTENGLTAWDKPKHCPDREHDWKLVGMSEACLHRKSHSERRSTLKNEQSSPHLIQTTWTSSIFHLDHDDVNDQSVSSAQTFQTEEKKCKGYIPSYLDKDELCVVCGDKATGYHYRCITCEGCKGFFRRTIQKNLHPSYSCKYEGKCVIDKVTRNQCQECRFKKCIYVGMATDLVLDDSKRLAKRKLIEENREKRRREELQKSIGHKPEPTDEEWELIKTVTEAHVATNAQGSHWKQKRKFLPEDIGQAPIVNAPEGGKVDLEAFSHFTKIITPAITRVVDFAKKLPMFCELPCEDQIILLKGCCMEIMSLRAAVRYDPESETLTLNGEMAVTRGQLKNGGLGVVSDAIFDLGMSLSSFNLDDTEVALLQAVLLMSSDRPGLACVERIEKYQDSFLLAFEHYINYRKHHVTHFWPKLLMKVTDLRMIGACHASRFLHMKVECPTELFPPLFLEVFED
Procedure, shortened: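 TR-UAS-bla GripTite HEK 293 cells (2500/well, medium with 2% charcoal/dextran FBS) were treated in agonist mode for 18 h at 37 C, titrated. Beta-lactamase was read by CCF4 ratio after 2 h; normalized to 10 nM T3 (100%) and DMSO, Hill-fitted for EC50 and efficacy.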

[8] = molecular target: Thyroid hormone receptor beta (Homo sapiens) (UniProt P10828); test: qHTS assay for small molecule antagonists of thyroid hormone receptor beta signaling (AID 588547; active = well fitted inhibition curve with a large enough effect in the signal ratio, with a control signal flat, not every such curve was filed as active; the % refers to the signal ratio;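 also: cells stimulated with 0.4 nM T3 agonist during compound exposure; series mostly up to about 77 µM; % is scaled to controls: 0 for no effect and ±100 for the full control effect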); conditions: TR-UAS-bla HEK293, beta-lactamase ratio, antagonist mode, 18 h
Procedure, shortened: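 TR-UAS-bla GripTite HEK293 cells in 2% charcoal/dextran FBS medium; compounds 0.59 nM to 92 uM with T3 at 0.4nM final, 18 h at 37 C. Beta-lactamase read by CCF4 fluorescence (460/530 nm); Hill fits gave IC50 and efficacy.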

[9] = qHTS assay for small molecule agonists of the antioxidant response element (ARE) signaling pathway (AID 651741; active = well fitted activation curve with a large enough effect in the signal ratio; the % refers to the signal ratio; also: potency is read from the fitted curve at half-maximal effect; as to activation: % of control where 0% means no effect)
Procedure, shortened: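 Stably integrated ARE-beta-lactamase reporter HepG2 cells; 16 h compound incubation, 37 C; LiveBLAzer FRET substrate 2 h at room temperature; fluorescence intensity.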

[10] = qHTS assay for small molecule activators of the p53 signaling pathway (AID 651743; active = well fitted activation curve with a large enough effect in the signal ratio, not every such curve was filed as active; the % refers to the signal ratio; also: series mostly up to about 92 µM; % of control where 0% means no effect); conditions: HCT-116 p53RE-bla, beta-lactamase FRET ratio, 16 h; activation: stronger effect = higher value
Procedure, shortened: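 Following 16 hours of compound exposure at 37 C, HCT-116 cells bearing the p53RE-bla reporter were loaded with LiveBLAzer B/G FRET substrate for 2 hours at room temperature and fluorescence intensity was recorded.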

[11] = qHTS assay for small molecule activators of the nuclear factor-kappa B (NF-kB) signaling pathway (AID 651749; active = well fitted activation curve with a large enough effect in the signal ratio; the % refers to the signal ratio; also: series mostly up to about 77 µM; % of control where 0% means no effect); conditions: NF-kB-bla ME-180 cells, beta-lactamase FRET ratio, 16 h; activation: stronger effect = higher value
Procedure, shortened: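 In this qHTS format, compounds acting as activators increase NF-kB-driven beta-lactamase in ME-180 cells, measured as disrupted FRET after 16 hr exposure at 37C and 5% CO2.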

[12] = qHTS assay for environmental chemicals that activate the Aryl hydrocarbon Receptor (AhR) signaling pathway (AID 651777; active = well fitted curve in the direction sought with a large enough effect; an effect the other way counts as inactive or inconclusive; also: % of control where 0% means no effect; nearly all actives have a fitted effect of over 15% in size); conditions: 1A2-DRE human hepatoma cells, luciferase, 24 h; activation: stronger effect = higher value
Procedure, shortened: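 Stable CYP1A2 promoter/DRE-luciferase human hepatoma line treated 24 hr; One-Glo luminescence, 30 min RT.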

[13] = molecular target: Peroxisome proliferator-activated receptor alpha (Homo sapiens) (UniProt Q07869); test: qHTS assay for small molecule agonists of the peroxisome proliferator-activated receptor alpha (PPARalpha) signaling pathway (AID 651778; active = well fitted curve in the direction sought with a large enough effect; an effect the other way counts as inactive or inconclusive; also: % of control where 0% means no effect); conditions: PathHunter PPARalpha complementation, chemiluminescence, 6 h; max response: stronger effect = higher value
Sequence of Peroxisome proliferator-activated receptor alpha (Homo sapiens) (Q07869 whole entry, looked up, the tested form may be a part): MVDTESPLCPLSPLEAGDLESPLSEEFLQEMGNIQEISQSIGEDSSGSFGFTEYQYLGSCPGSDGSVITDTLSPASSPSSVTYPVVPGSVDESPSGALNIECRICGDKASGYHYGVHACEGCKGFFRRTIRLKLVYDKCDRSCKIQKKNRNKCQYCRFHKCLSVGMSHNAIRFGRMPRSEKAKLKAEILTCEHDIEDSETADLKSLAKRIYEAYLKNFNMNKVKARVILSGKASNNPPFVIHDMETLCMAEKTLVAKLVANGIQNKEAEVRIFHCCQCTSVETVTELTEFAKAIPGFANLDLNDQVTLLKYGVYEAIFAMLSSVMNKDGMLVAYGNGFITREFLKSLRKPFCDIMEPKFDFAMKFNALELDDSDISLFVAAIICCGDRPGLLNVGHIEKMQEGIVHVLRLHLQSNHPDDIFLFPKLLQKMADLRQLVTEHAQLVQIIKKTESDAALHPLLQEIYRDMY
Procedure, shortened: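 Enzyme-fragment complementation assay in which ligand-bound PPARalpha translocates and forms an active enzyme that generates chemiluminescence. Cells were plated overnight, exposed to compound for 6 hr at 37 C, and then given detection reagent for 60 min at room temperature.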

[14] = qHTS assay for small molecule agonists of the antioxidant response element (ARE) signaling pathway measured by Nrf2-dependant transcriptional activity (AID 720636; active = well fitted curve in the direction sought with a large enough effect in the repeat runs; an effect the other way counts as inactive or inconclusive;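 also: HepG2 cells with an ARE-driven luciferase reporter; % of control where 0% means no effect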)
Procedure, shortened: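 Reporter gene assay, HepG2 ARE-luc: 16 hr compound, 37 C, 5% CO2; read-out luciferase luminescence.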

[15] = qHTS assay for small molecule agonists of the antioxidant response element (ARE) signaling pathway measured by Nrf2-dependant transcriptional activity - cell viability counter screen (AID 720653; active = well fitted curve in the direction sought with a large enough effect in the repeat runs; an effect the other way counts as inactive or inconclusive; also: % is scaled to controls: 0 for no effect and ±100 for the full control effect); conditions: ARE-bla HepG2 viability, CellTiter-Glo ATP luminescence, 16 h; max response: stronger effect = lower value
Procedure, shortened: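 ARE-bla HepG2 cells treated with compounds for 16 h at 37C; this counter screen measures viability as intracellular ATP by CellTiter-Glo luminescence after 30 min at room temperature.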

[16] = qHTS assay for cell viability of HEK293 cells (AID 743288; active = well fitted curve in the direction sought with a large enough effect; an effect the other way counts as inactive or inconclusive; also: % is scaled to controls: 0 for no effect and ±100 for the full control effect; nearly all actives have a fitted effect of over 50% in size); conditions: ATP luminescence (CellTiter-Glo), 18 h; max response: stronger effect = lower value
Procedure, shortened: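 ATP luminescence (CellTiter-Glo) reports metabolically competent cell number after parental HEK293 cells, 2,000/well, were treated with DMSO-dissolved compounds for 18 h at 37 C; reagent incubation 30 min, room temperature.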

[17] = qHTS assay for cell viability of the p53RE-bla HCT-116 cell line (AID 743292; active = well fitted curve in the direction sought with a large enough effect; an effect the other way counts as inactive or inconclusive; also: % is scaled to controls: 0 for no effect and ±100 for the full control effect; nearly all actives have a fitted effect of over 55% in size)
Procedure, shortened: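 Readout: CellTiter-Glo luminescence after 30 min RT. Treatment: compounds in DMSO, 16 h, 37 C. Cells: CellSensor p53RE-bla HCT-116, 4,000/well, preincubated 5 h.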

[18] = molecular target: Nuclear receptor subfamily 1 group I member 2 (Rattus norvegicus) (UniProt Q9R1A7); test: qHTS assay for small molecule activators of the rat pregnane X receptor (rPXR) signaling pathway (AID 651751; call rule not given here; also: 0% is about no effect); conditions: rPXR reporter cells, luciferase (One-Glo), 24 h
Sequence of Nuclear receptor subfamily 1 group I member 2 (Rattus norvegicus) (Q9R1A7 whole entry, looked up): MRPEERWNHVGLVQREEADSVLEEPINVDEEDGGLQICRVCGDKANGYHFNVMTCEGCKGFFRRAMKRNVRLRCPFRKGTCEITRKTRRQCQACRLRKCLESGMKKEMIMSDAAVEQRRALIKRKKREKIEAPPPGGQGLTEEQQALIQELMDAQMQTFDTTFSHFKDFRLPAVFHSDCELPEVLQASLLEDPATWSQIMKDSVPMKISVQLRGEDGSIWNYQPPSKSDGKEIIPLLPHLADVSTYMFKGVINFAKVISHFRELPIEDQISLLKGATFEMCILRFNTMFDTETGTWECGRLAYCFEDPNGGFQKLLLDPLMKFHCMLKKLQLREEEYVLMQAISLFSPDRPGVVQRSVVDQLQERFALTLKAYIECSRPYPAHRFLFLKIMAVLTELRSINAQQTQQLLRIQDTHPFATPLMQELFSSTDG

[19] = molecular target: Glucocorticoid receptor (Homo sapiens) (UniProt P04150); test: qHTS assay for small molecule agonists of glucocorticoid receptor signaling (AID 588532; active = well fitted curve in the direction sought with a large enough effect in the signal ratio, with a control signal flat; the % refers to the signal ratio;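 also: 100% = dexamethasone at 0.1 µM and 0% = DMSO only wells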); conditions: HeLa MMTV-bla, beta-lactamase ratio, agonist, 18 h; activation: stronger effect = higher value, percent of dexamethasone control, DMSO zero
Sequence of Glucocorticoid receptor (Homo sapiens) (P04150 whole entry, looked up): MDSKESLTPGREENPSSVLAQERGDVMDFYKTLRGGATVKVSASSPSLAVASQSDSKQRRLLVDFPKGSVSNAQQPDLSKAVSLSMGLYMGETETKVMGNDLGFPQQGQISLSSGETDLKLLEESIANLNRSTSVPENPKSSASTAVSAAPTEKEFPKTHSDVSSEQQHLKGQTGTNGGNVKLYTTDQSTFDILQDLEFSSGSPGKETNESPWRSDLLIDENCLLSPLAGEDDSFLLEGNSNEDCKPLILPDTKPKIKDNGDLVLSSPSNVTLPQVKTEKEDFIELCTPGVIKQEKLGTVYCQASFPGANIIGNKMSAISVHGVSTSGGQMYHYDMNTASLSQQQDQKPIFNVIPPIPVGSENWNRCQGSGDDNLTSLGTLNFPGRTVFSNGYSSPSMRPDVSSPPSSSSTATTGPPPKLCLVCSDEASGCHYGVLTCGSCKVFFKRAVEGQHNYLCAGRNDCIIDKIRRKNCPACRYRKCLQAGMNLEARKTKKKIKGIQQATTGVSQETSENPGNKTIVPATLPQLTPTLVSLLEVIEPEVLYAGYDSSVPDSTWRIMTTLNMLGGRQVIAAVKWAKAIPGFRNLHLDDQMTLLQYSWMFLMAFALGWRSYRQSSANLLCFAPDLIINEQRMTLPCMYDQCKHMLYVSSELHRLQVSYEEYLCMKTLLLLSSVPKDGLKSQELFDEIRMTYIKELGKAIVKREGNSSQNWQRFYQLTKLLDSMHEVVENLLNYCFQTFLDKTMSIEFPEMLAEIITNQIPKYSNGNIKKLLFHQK
Procedure, shortened: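 MMTV-bla HeLa beta-lactamase reporter cells in 1% charcoal/dextran FBS medium, compounds up to 92 uM for 18 h at 37 C, CCF4 readout; normalized to 0.1 uM dexamethasone (100%), EC50 and efficacy from Hill fits.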

[20] = molecular target: Glucocorticoid receptor (Homo sapiens) (UniProt P04150); test: qHTS assay for small molecule antagonists of glucocorticoid receptor signaling (AID 588533; active = well fitted inhibition curve with a large enough effect in the signal ratio, with a control signal flat, not every such curve was filed as active; the % refers to the signal ratio; also: % is scaled to controls: 0 for no effect and ±100 for the full control effect)
Procedure, shortened: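 Antagonist-mode qHTS: compound titrations added to GRE-bla HeLa cells, then dexamethasone 2 nM final; 18 h, 37 C. CCF4 FRET fluorescence normalized to dexamethasone and DMSO; IC50 from Hill fit.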

[21] = molecular target: Peroxisome proliferator-activated receptor delta (Homo sapiens) (UniProt Q03181); test: qHTS assay for small molecule agonists of peroxisome proliferator-activated receptor delta signaling (AID 588534);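 also: 0% = DMSO basal wells and 100% = positive control agonist at 10 µM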
Sequence of Peroxisome proliferator-activated receptor delta (Homo sapiens) (Q03181 whole entry, looked up): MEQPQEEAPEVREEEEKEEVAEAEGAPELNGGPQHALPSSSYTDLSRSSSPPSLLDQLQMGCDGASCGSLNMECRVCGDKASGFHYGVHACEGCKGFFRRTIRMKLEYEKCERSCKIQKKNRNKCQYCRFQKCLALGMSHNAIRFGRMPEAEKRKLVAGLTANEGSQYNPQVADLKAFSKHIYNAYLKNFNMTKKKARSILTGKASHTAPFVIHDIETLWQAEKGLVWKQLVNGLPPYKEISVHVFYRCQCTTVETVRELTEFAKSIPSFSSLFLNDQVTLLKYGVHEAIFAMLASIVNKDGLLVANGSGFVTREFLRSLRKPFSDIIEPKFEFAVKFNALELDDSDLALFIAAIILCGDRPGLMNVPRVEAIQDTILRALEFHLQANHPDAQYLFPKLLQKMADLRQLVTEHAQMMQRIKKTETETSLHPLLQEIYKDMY
Procedure, shortened: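 Agonist-mode beta-lactamase reporter readout (CCF4 dye, 2 h at RT) after 18 h at 37 °C exposure to a titration; Hill-equation fitting gave EC50 and maximal response.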

[22] = molecular target: Vitamin D3 receptor (Homo sapiens) (UniProt P11473); test: qHTS assay for small molecule antagonists of vitamin D receptor signaling (AID 588541)
Sequence of Vitamin D3 receptor (Homo sapiens) (P11473 whole entry, looked up): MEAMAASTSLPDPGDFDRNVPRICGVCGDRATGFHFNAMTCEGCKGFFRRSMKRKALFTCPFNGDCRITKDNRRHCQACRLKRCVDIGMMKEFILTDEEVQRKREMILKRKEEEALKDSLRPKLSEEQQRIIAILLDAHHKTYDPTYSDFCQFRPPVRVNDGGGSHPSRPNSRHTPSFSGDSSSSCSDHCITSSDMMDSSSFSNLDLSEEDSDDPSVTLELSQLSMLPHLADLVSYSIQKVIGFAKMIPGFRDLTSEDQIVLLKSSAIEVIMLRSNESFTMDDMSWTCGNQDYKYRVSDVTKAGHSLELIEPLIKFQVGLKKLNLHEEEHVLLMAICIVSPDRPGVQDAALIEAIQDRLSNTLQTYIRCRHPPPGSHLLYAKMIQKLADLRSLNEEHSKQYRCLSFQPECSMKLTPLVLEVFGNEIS
Procedure, shortened: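 VDR-UAS-bla HEK293T cells in 2% charcoal-stripped FBS were stimulated with 1-alpha,25-dihydroxyvitamin D3 (3 nM final) plus compound for 16 h at 37 C. The beta-lactamase CCF4 readout was normalized to 50 nM agonist and DMSO, and Hill fits gave IC50.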

[23] = molecular target: Vitamin D3 receptor (Homo sapiens) (UniProt P11473); test: qHTS assay for small molecule agonists of vitamin D receptor signaling (AID 588543);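 also: 0% = DMSO basal and 100% = reference agonist control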
Procedure, shortened: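 β-lactamase reporter, VDR-UAS-bla HEK293T, agonist mode. Cells plated 5 h at 37 °C, compound titration 16 h at 37 °C, CCF4 dye 2 h RT, ratio 460/530 nm. Hill fit → EC50, efficacy vs 50 nM 1α,25-(OH)2D3.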

[24] = qHTS assay for small molecule antagonists of retinoid X receptor alpha signaling (AID 588546; active = well fitted inhibition curve with a large enough effect in the signal ratio, with a control signal flat, not every such curve was filed as active; the % refers to the signal ratio); conditions: HEK293T RXRa-UAS-bla, beta-lactamase ratio, antagonist mode; measured here: W530 green channel, cytotoxicity proxy
Procedure, shortened: (§1)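 Beta-lactamase reporter inhibition, read as CCF4 fluorescence ratio (ex 405, em 460/530 nm) after 2 h at RT. HEK293T UAS-bla cells, 2500/well, were stimulated with 9-cis-RA at 500 or 100 nM final alongside test compound for 18 h at 37 C.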

[25] = molecular target: Retinoic acid receptor RXR-alpha (Homo sapiens) (UniProt P19793); test: as above; conditions: HEK293T RXRa-UAS-bla, beta-lactamase ratio, antagonist mode
Procedure, shortened: as §1

[26] = qHTS assay for small molecule activators of the human pregnane X receptor (PXR) signaling pathway (AID 720659; call rule not given here; also: 0% is about no effect)
[27] = qHTS assay for small molecule antagonists of peroxisome proliferator-activated receptor delta signaling (AID 588535; active = well fitted inhibition curve with a large enough effect in the signal ratio, with a control signal flat, not every such curve was filed as active; the % refers to the signal ratio;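 as to max response: cells co-treated with a PPAR-delta agonist as stimulator during compound exposure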); conditions: HEK293T PPARd-UAS-bla, beta-lactamase FRET ratio, 18 h; 460 nm channel
Procedure, shortened: (§2)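 Fluorescence from CCF4-loaded GeneBLAzer PPAR-delta-UAS-bla HEK293T cells (2 hrs RT loading) quantified reporter inhibition after an 18 hr, 37 C compound exposure across a titration.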

[28] = molecular target: Peroxisome proliferator-activated receptor delta (Homo sapiens) (UniProt Q03181); test: as above
Procedure, shortened: as §2

Sequence of Bile acid receptor (Homo sapiens) (Q96RI1 whole entry, looked up): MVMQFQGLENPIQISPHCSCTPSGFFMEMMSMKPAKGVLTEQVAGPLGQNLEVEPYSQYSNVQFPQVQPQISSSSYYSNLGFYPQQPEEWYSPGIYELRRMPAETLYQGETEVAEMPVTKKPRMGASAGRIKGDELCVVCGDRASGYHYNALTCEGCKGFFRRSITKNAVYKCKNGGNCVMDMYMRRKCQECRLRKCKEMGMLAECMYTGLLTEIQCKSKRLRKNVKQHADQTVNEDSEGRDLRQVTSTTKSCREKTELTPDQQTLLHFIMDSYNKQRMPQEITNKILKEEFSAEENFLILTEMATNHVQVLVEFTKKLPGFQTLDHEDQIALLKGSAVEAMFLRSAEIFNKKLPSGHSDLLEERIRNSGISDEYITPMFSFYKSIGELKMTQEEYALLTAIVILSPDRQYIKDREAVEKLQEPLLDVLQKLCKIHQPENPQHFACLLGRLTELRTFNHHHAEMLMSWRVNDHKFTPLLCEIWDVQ

CCC(C)(c1ccc(O)cc1)c1ccc(O)cc1
inactive: Potency [1] | activation [2] 1.29% | Potency [3] | Potency [4] | Potency [6] | Potency [7] | activity change % (negative = inhibition) [8] 5.47% | activation [10] -1.26% | activation [11] -1.76% | activation [12] -1.12% | max response [13] -1.57% | Potency [14] | max response [15] -14.2% | max response [16] -0.148% | Potency [17] | max response [18] -0.68%
3.09%: max response [5]
active: Potency [9] 54.5 µM

COc1nn(C(=O)NS(=O)(=O)c2ccccc2OC(F)(F)F)c(=O)n1C
inactive: Potency [1] | activation [19] -3.65% | Potency [20] | outcome [21] | Potency [3] | Potency [4] | Potency [22] | outcome [23] | Potency [6] | Potency [7] | max response [25] -13.4% | activity change % (negative = inhibition) [8] 8.96% | Potency [9] | activation [11] -2.5% | activation [12] 1.39% | max response [13] -1.08% | Potency [14] | max response [15] 3.81% | max response [16] -3.61% | Potency [17] | max response [18] 1.31% | outcome [26]
-2.65%: max response [24]
-2.96%: max response [5]

COc1cccc(C(=O)NN(C(=O)c2cc(C)cc(C)c2)C(C)(C)C)c1C
inactive: Potency [1] | activation [2] 4% | outcome [21] | Potency [28] | Potency [3] | Potency [4] | Potency [22] | Potency [6] | Potency [7] | max response [25] -0.788% | activity change % (negative = inhibition) [8] -4.61% | activation [12] 1.74% | max response [13] 0.438% | Potency [14] | max response [15] 2.48% | max response [16] -4.45% | Potency [17]
-0.516%: max response [27]
-2.17%: max response [5]
-5.99%: max response [24]

O=C(O)CCCCCCCCC(=O)O
inactive: activation [2] -3.53%

CC(C)COP(=O)(OCC(C)C)OCC(C)C
-13.9%: max response [24]
21.8%: max response [27]
-15.8%: max response [5]
inactive: Potency [1] | activation [2] 4.76% | Potency [20] | outcome [21] | Potency [28] | Potency [3] | Potency [4] | Potency [22] | outcome [23] | Potency [6] | Potency [7] | activity change % (negative = inhibition) [8] -6.4% | activation [11] -3.3% | activation [12] -1.96% | max response [13] -1.01% | Potency [14] | max response [15] -13.2% | max response [16] -10% | Potency [17] | max response [18] -5.22% | outcome [26]
